Experimental data: the supplement of paper PMC4954754
± gives the uncertainty stated by the source.

These molecules were tested on HEK293T-Rex XBP1-RLuc (assay: XBP1-RLuc splicing reporter activation, triplicate, relative to 500 nM thapsigargin (% of thapsigargin); higher = stronger IRE1/XBP1s reporter activation). Conditions: 6.8 µM; 18 h; screen: confirmation.
Experimental: (§1)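 HEK293T-Rex cells stably expressing the ERSE-firefly luciferase (BiP promoter, ATF6-preferring) or XBP1-splicing Renilla luciferase (IRE1/XBP1s) reporter, 1536-well plates, compound at 6.8 µM for 18 hr at 37 °C; luminescence read […] and expressed as % activation = 100*(compound - median DMSO)/(median 500 nM thapsigargin - median DMSO). Primary screen was single-pass; confirmation screen in triplicate (mean ± SD).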

SMILES	XBP1-RLuc splicing reporter activation
COc1ccc(-c2cnnc(N/N=C/c3ccc(O)c(O)c3)n2)cc1	24 ± 2.2
Cc1ccc(O)c(N/C=C/C(=O)c2cccs2)c1	4.09 ± 1.2
Cc1ccc(O)c(NC(=O)c2cc(-c3cccs3)on2)c1	22.7 ± 1.2

Each molecule was assayed on HEK293T-Rex ERSE-FLuc (assay: ERSE-FLuc reporter activation, triplicate confirmation, relative to 500 nM thapsigargin (% of thapsigargin); higher = stronger ATF6/ERSE reporter activation). Conditions: 6.8 µM; 18 h; screen: confirmation.
Experimental: as §1

SMILES	ERSE-FLuc reporter activation
COc1ccc(C2C=C3Oc4ccccc4N=C3NN2)cc1 (stereo unspecified)	29 ± 3.5
Cc1ccc(O)c(NC(=O)c2cc(-c3cccnc3)on2)c1	70 ± 3.2
C/C(=N\NC(=O)c1n[nH]c2c1CCCC2)c1ccc2ccccc2c1	30.7 ± 2.6
CCCNC(=O)c1cc(-c2ccc(F)cc2)on1	42 ± 5.5
N#Cc1ccc(-c2cccs2)nc1SCc1ccccn1	25.2 ± 6.2
O=C(/C=C/c1ccco1)Nc1ccccn1	27.7 ± 4.8
CCCCCOc1ccc(N/C(N)=N/c2nc(C)cc(C)n2)cc1	110 ± 12
COc1c(O)cc2oc(-c3ccc(O)c(O)c3)cc(=O)c2c1O	133 ± 21
N#Cc1c(NC(=O)c2ccc3ncsc3c2)sc2c1CCC2	32.1 ± 2.5
O=C(Nc1ccc(Cl)cn1)c1ccc(Cl)cc1Cl	27.1 ± 2.4
Oc1ccc(-c2csc3nc(-c4ccccc4)nn23)c(O)c1	33.9 ± 2.6
CN(C)c1ccc(C(=NO)c2ccc(N(C)C)cc2)cc1	28 ± 6.5
Cc1ccc2nc(/C(C#N)=C/c3ccc(O)c(O)c3)[nH]c2c1	38.9 ± 2.7
COc1cccc(C(=O)Nc2nc3ccc(C)cc3s2)c1	32.2 ± 7.2
Fc1ccc(-c2nnc3ccc(N4CCN(c5ccccn5)CC4)nn23)cc1	34.3 ± 3.5
O=C(Nc1ccc(O)cc1)c1c(O)c2c([nH]c1=O)CCCC2	29.7 ± 1.1
CCn1c(/C(C#N)=C/c2ccc(OC)cc2)nc2ccccc21	27.2 ± 7.1
Cc1ccc(/C=N/NC(=O)c2cccc(F)c2)cc1	27.1 ± 7.8
